VACV Venus inh – vaccinia inhibition (Venus reporter); Vaccinia virus Venus reporter expression, fluorescence; Potency, µM (titrated, usually from 36.5 µM), without a hit: at the highest dose activity change, negative = inhibition, hits mostly inhibitors; AID 720580; hit rate 0.46% among 330,000; calls by dose curve; tested in A549 cells; further: on the % scale 0 is the no-effect control and ±100 the full control effect; nearly all actives have a fitted effect of over 30% in size
Pf growth 48h – inhibits P. falciparum growth in the first generation, 48 h | P. falciparum luciferase growth in erythrocytes, 48 h | Potency, µM (titrated, usually from 28.7 µM), inactives show at the top dose activity change, negative = inhibition, actives largely listed as inhibitors | hit rate 5.9% among 310,000 | AID 504832; further: on the % scale 0 is the no-effect control and ±100 the full control effect
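Luciferase-expressing P. falciparum in infected erythrocytes (2% hematocrit, 0.1% parasitemia final) in RPMI 1640/0.5% Albumax were exposed to compound for 48 hours at 37 C, 5% CO2; growth read as luminescence.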
Vaccinia mCherry – vaccinia inhibition (mCherry reporter); hit rate 0.63% among 310,000; Potency, µM (series often up to 36.5 µM), for the others: top-dose activity change, negative = inhibition, actives largely listed as inhibitors; Vaccinia virus mCherry reporter infection, fluorescence; calls by dose curve; tested in A549 cells; further: on the % scale 0 is the no-effect control and ±100 the full control effect; nearly all actives have a fitted effect of over 35% in size
NS1 function inh – inhibitors of influenza NS1 protein function | hit rate 0.4% among 270,000 | AID 2326 | Potency, µM (series often up to 46.1 µM), without a hit: top-dose activity, positive = more growth; calls by dose curve; further: actives are rising curves; nearly all actives have a fitted effect of over 50% in size
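Recovery from NS1-induced slow growth read by OD600 in budding yeast switched to galactose assay medium (pH 6.0, -URA) at 1:100 dilution. Compound 23 nl per well; the matching strain lacking NS1 serves as control.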
Pf growth 96h – P. falciparum growth inhibition at 96 hours | P. falciparum luciferase reporter growth, 96 h | Potency, µM (top dose mostly 28.7 µM), without a hit: at the highest dose activity change, negative = inhibition, most hits filed as inhibitors | hit rate 6.9% among 320,000 | AID 504834; further: on the % scale 0 is the no-effect control and ±100 the full control effect
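Erythrocytes infected with luciferase-expressing P. falciparum were dispensed at 2% hematocrit and 0.05% parasitemia (final), then incubated with compounds 96 hours at 37 C in 5% CO2. Luminescence after detection reagent addition reported growth.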
HCV inhibitor – inhibitors of hepatitis C virus infection | Potency, µM (highest dose often 41.8 µM), inactives show at the top dose activity change, negative = inhibition, actives largely listed as inhibitors | hit rate 3.4% among 340,000 | Huh7.5.1 HCVcc-Cre infection, luciferase reporter, 44 h; further: on the % scale 0 is the no-effect control and ±100 the full control effect
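Compounds are dispensed onto cells plated 4 h earlier at 1,000 per well, with HCVcc-Cre virus (about 0.5 moi) added next. Following 44 h of culture, luminescent signal is measured for 15 sec after 15 min with substrate at room temperature.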
* = called active by the depositor; i = inactive; ? = inconclusive; . = not tested or not shown; [ ] = dose if it differs, or a comment. An excerpt weighted towards active compounds, which were near 11% of everything screened. Unless noted, the call rests on the fitted dose curve; in most records, active means well fitted inhibition curve with a large enough effect; inconclusive means small, poorly fitted or top-dose-only effect, or another doubt; inactive means no such curve, though single readings can be large or run the other way. Potency means the concentration at half of the fitted maximal effect.

SMILES	VACV Venus inh	Pf growth 48h	Vaccinia mCherry	NS1 function inh	Pf growth 96h	HCV inhibitor
Cc1cc(N2CCC(C(=O)NC3CC3)CC2)nc(-c2ccccc2)n1	-16%	3.7µM*	i	-1%	?	-26%
COc1ccc(-c2ccc3c(c2)S(=O)(=O)c2cccc(C(=O)NCc4ccccc4Cl)c2C3=O)cc1OC	-1%	22%	i	.	31%	3%
COC(=O)c1sc2cccc(F)c2c1S(=O)(=O)NC(C)c1ccccc1 (configuration not stated)	6%	.	1%	.	.	.
Cc1cccc(CNc2ncnc3[nH]ncc23)c1	-15%	.	i	-8%	.	-24%
Cn1cc(CN2CCCC(C(=O)c3cc(F)ccc3F)C2)c2ccccc21 (configuration not stated)	-21%	?	-20%	1%	?	-19%
Cc1ccc(-c2nnc(-c3ccccc3)c(N3CCOCC3)n2)cc1	.	-1%	.	-51%	?	11µM*
N#CC(C#N)=C(N)/C(C#N)=C/c1cc(O)c(O)c(O)c1	9%	12µM*	-14%	.	9.3µM*	-1%
CCc1nc2c(c(=O)c3ccccc3n2C)c(=O)n1-c1ccc(F)cc1	-11%	28%	-20%	10%	?	?
Cc1ccccc1CNC(=O)C(=O)NCCC1CCCCN1S(=O)(=O)c1ccccc1 (configuration not stated)	-21%	13µM*	?	.	?	?
COc1ccc(Cl)cc1C(=O)Nn1c(C)nc2ccccc2c1=O	-8%	42%	-8%	-10%	-26%	-1%
CCN1C[C@@H]2[C@@H]3C(=O)N(Cc4ccccc4)C(=O)[C@@H]3[C@](CC)(C1=O)N2C(=O)c1ccc(Br)cc1	-14%	.	i	.	.	15%
COC(=O)C1=C(c2ccc(OCc3ccccc3)cc2)C[C@@H]2CC[C@H]1N2C(=O)NCc1ccc(OC)c(OC)c1	?	?	?	.	?	10µM*
COCCCNC(=O)c1ccc2c(=O)n(CC3CCCO3)c(=S)[nH]c2c1 (configuration not stated)	.	3%	.	1%	1%	11%
CCN(CC)S(=O)(=O)c1ccc(/C=C/C(=O)OCC(=O)N(C)C)cc1	-13%	-12%	-16%	.	-2%	-15%
COc1cccc2cc(C(=O)NCCc3ccccc3)oc12	.	8.3µM*	.	3%	32%	4%
CCOc1ccc(OCCN2C(=O)c3ccccc3C2=O)cc1	.	?	.	-10%	13µM*	23%
Clc1cccc(-c2nnc3sc(-c4ccc5c(c4)OCO5)nn23)c1	.	19%	.	-37%	?	.
NC(=O)c1ccc(NC(=O)CN2CCN(c3ccc(Cl)cc3)CC2)cc1	.	7%	.	.	12µM*	-4%
COc1ccc(CCNC(=O)c2ccc(CNS(=O)(=O)c3cccc(Cl)c3)cc2)cc1OC	-28%	26%	-17%	-3%	-19%	7.9µM*
CC(C)C[C@H](NC(=O)[C@@H](Cc1c[nH]c2ccccc12)NC(=O)[C@@H](Cc1ccc(O)cc1)NC(=O)[C@@H](CO)NC(=O)[C@@H](Cc1c[nH]c2ccccc12)NC(=O)C(Cc1cnc[nH]1)NC(=O)C1CCC(=O)N1)C(=O)N[C@@H](CCCN=C(N)N)C(=O)N1CCC[C@@H]1C(=O)NCC(N)=O (some centres not stated)	.	10%	.	.	?	.
FC(F)(F)c1cccc(NC(=S)NC(c2ccccc2)c2ccccc2)c1	?	3.7µM*	?	6%	2.6µM*	?
COc1ccc(-c2cc(-c3ccccc3)nc(SCC(=O)Nc3ncc(C)s3)c2C#N)cc1	-21%	8.3µM*	-16%	24%	?	?
CCN1CCc2c(sc(NC(=O)c3ccc4ccccc4c3)c2C(N)=O)C1	.	12µM*	.	-24%	?	.
COc1ccc(Nc2nc(OC)nc(N3CCOCC3)n2)cc1	.	-4%	.	-4%	-11%	0%
CC1CC(=O)Nc2ccccc2N1S(=O)(=O)c1ccccc1 (configuration not stated)	.	-9%	.	18%	7%	3%
